Test results published in the supplement of paper PMC7411054.
Structures can show the parent of a compound that is named as a salt.

Legend:
Assay in all cases: phenotypically active (imaging signature differs from DMSO and reproducible) at any of 0.3-9 uM (binary (1 = active, 0 = inactive)); higher = active
Conditions in all cases: treatment time: 24 h
A549-ACTB-RAB5A = test system: A549-ACTB-RAB5A
How it was run: (§1)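 Fifteen reporter lines derived from A549, HepG2 and WPMY1 cells by gene editing, carrying BFP for segmentation plus GFP and RFP/FusionRed markers, were exposed to 0.3, 1, 3 or 9 µM for 24 h in four wells each and imaged live. Live-cell features from each well were normalised to solvent control wells. A well set counted as deviating when ≥3 of 4 wells lay beyond the 95th percentile of control Euclidean distances, and as reproducible when the median replicate Pearson correlation exceeded the 95th percentile of non-replicates. Phenotypic activity was assigned only when both criteria were met.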

A549-CANX-COX4 = test system: A549-CANX-COX4
How it was run: as §1

A549-GM130-SQSTM1 = test system: A549-GM130-SQSTM1
How it was run: as §1

A549-TP53BP1-CLTA = test system: A549-TP53BP1-CLTA
How it was run: as §1

A549-TUBA1B-RELA = test system: A549-TUBA1B-RELA
How it was run: as §1

HepG2-ACTB-RAB5A = test system: HepG2-ACTB-RAB5A
How it was run: as §1

HepG2-CANX-COX4 = test system: HepG2-CANX-COX4
How it was run: as §1

HepG2-GM130-SQSTM1 = test system: HepG2-GM130-SQSTM1
How it was run: as §1

HepG2-TP53BP1-CLTA = test system: HepG2-TP53BP1-CLTA
How it was run: as §1

HepG2-TUBA1B-RELA = test system: HepG2-TUBA1B-RELA
How it was run: as §1

WPMY1-ACTB-RAB5A = test system: WPMY1-ACTB-RAB5A
How it was run: as §1

WPMY1-CANX-COX4 = test system: WPMY1-CANX-COX4
How it was run: as §1

WPMY1-GM130-SQSTM1 = test system: WPMY1-GM130-SQSTM1
How it was run: as §1

WPMY1-TP53BP1-CLTA = test system: WPMY1-TP53BP1-CLTA
How it was run: as §1

WPMY1-TUBA1B-RELA = test system: WPMY1-TUBA1B-RELA
How it was run: as §1

Measured: phenotypically active

CCCCCCCCCN1C[C@H](O)[C@@H](O)[C@H](O)[C@H]1CO [N-Nonyldeoxynojirimycin]
inactive: A549-ACTB-RAB5A 0 | A549-CANX-COX4 0 | A549-GM130-SQSTM1 0 | A549-TP53BP1-CLTA 0 | A549-TUBA1B-RELA 0 | HepG2-ACTB-RAB5A 0 | HepG2-CANX-COX4 0 | HepG2-GM130-SQSTM1 0 | HepG2-TP53BP1-CLTA 0 | HepG2-TUBA1B-RELA 0 | WPMY1-ACTB-RAB5A 0 | WPMY1-CANX-COX4 0 | WPMY1-GM130-SQSTM1 0 | WPMY1-TP53BP1-CLTA 0 | WPMY1-TUBA1B-RELA 0

CC1(C)CCC(c2ccc(Cl)cc2)=C(CN2CCN(c3ccc(C(=O)NS(=O)(=O)c4ccc(N[C@H](CCN5CCOCC5)CSc5ccccc5)c(S(=O)(=O)C(F)(F)F)c4)cc3)CC2)C1 [navitoclax]
inactive: A549-ACTB-RAB5A 0 | A549-CANX-COX4 0 | A549-GM130-SQSTM1 0 | A549-TP53BP1-CLTA 0 | A549-TUBA1B-RELA 0 | HepG2-ACTB-RAB5A 0 | HepG2-CANX-COX4 0 | HepG2-GM130-SQSTM1 0 | HepG2-TP53BP1-CLTA 0 | HepG2-TUBA1B-RELA 0 | WPMY1-ACTB-RAB5A 0 | WPMY1-CANX-COX4 0 | WPMY1-GM130-SQSTM1 0 | WPMY1-TP53BP1-CLTA 0 | WPMY1-TUBA1B-RELA 0

Nc1ncnc2c1c(-c1ccc(Cl)cc1)nn2-c1cccc(-c2cnnn2Cc2cccc(-c3ccccc3)c2)c1
inactive: A549-ACTB-RAB5A 0 | A549-CANX-COX4 0 | A549-GM130-SQSTM1 0 | A549-TP53BP1-CLTA 0 | A549-TUBA1B-RELA 0 | HepG2-ACTB-RAB5A 0 | HepG2-CANX-COX4 0 | HepG2-GM130-SQSTM1 0 | HepG2-TP53BP1-CLTA 0 | HepG2-TUBA1B-RELA 0 | WPMY1-ACTB-RAB5A 0 | WPMY1-CANX-COX4 0 | WPMY1-GM130-SQSTM1 0 | WPMY1-TP53BP1-CLTA 0 | WPMY1-TUBA1B-RELA 0

O=NN(CCCl)C(=O)NCCCl [carmustine]
inactive: A549-ACTB-RAB5A 0 | A549-CANX-COX4 0 | A549-GM130-SQSTM1 0 | A549-TP53BP1-CLTA 0 | A549-TUBA1B-RELA 0 | HepG2-ACTB-RAB5A 0 | HepG2-CANX-COX4 0 | HepG2-GM130-SQSTM1 0 | HepG2-TP53BP1-CLTA 0 | HepG2-TUBA1B-RELA 0 | WPMY1-ACTB-RAB5A 0 | WPMY1-CANX-COX4 0 | WPMY1-GM130-SQSTM1 0 | WPMY1-TP53BP1-CLTA 0 | WPMY1-TUBA1B-RELA 0

Nc1c2c(nc3ccccc13)CCCC2 [tacrine]
inactive: A549-ACTB-RAB5A 0 | A549-CANX-COX4 0 | A549-GM130-SQSTM1 0 | A549-TP53BP1-CLTA 0 | A549-TUBA1B-RELA 0 | HepG2-ACTB-RAB5A 0 | HepG2-CANX-COX4 0 | HepG2-GM130-SQSTM1 0 | HepG2-TP53BP1-CLTA 0 | HepG2-TUBA1B-RELA 0 | WPMY1-ACTB-RAB5A 0 | WPMY1-CANX-COX4 0 | WPMY1-GM130-SQSTM1 0 | WPMY1-TP53BP1-CLTA 0 | WPMY1-TUBA1B-RELA 0

CC1=CC(=O)C2=C(C)CC[C@@H]3[C@H](OC(=O)[C@H]3C)[C@@H]12 [Leucomisine]
inactive: A549-ACTB-RAB5A 0 | A549-CANX-COX4 0 | A549-GM130-SQSTM1 0 | A549-TP53BP1-CLTA 0 | A549-TUBA1B-RELA 0 | HepG2-ACTB-RAB5A 0 | HepG2-CANX-COX4 0 | HepG2-GM130-SQSTM1 0 | HepG2-TP53BP1-CLTA 0 | HepG2-TUBA1B-RELA 0 | WPMY1-ACTB-RAB5A 0 | WPMY1-CANX-COX4 0 | WPMY1-GM130-SQSTM1 0 | WPMY1-TP53BP1-CLTA 0 | WPMY1-TUBA1B-RELA 0

COc1ccc(C(C)=O)c(O)c1 [2'-Hydroxy-4'-Methoxyacetophenone]
inactive: A549-ACTB-RAB5A 0 | A549-CANX-COX4 0 | A549-GM130-SQSTM1 0 | A549-TP53BP1-CLTA 0 | A549-TUBA1B-RELA 0 | HepG2-ACTB-RAB5A 0 | HepG2-CANX-COX4 0 | HepG2-GM130-SQSTM1 0 | HepG2-TP53BP1-CLTA 0 | HepG2-TUBA1B-RELA 0 | WPMY1-ACTB-RAB5A 0 | WPMY1-CANX-COX4 0 | WPMY1-GM130-SQSTM1 0 | WPMY1-TP53BP1-CLTA 0 | WPMY1-TUBA1B-RELA 0

O=C(CCc1ccc(O)cc1)c1c(O)cc(O)cc1O[C@@H]1O[C@H](CO)[C@@H](O)[C@H](O)[C@H]1O [Phloridzin]
inactive: A549-ACTB-RAB5A 0 | A549-CANX-COX4 0 | A549-GM130-SQSTM1 0 | A549-TP53BP1-CLTA 0 | A549-TUBA1B-RELA 0 | HepG2-ACTB-RAB5A 0 | HepG2-CANX-COX4 0 | HepG2-GM130-SQSTM1 0 | HepG2-TP53BP1-CLTA 0 | HepG2-TUBA1B-RELA 0 | WPMY1-ACTB-RAB5A 0 | WPMY1-CANX-COX4 0 | WPMY1-GM130-SQSTM1 0 | WPMY1-TP53BP1-CLTA 0 | WPMY1-TUBA1B-RELA 0

C[C@H](Cc1cc2c(c(C(N)=O)c1)N(CCCO)CC2)NCCOc1ccccc1OCC(F)(F)F [silodosin]
inactive: A549-ACTB-RAB5A 0 | A549-CANX-COX4 0 | A549-GM130-SQSTM1 0 | A549-TP53BP1-CLTA 0 | A549-TUBA1B-RELA 0 | HepG2-ACTB-RAB5A 0 | HepG2-CANX-COX4 0 | HepG2-GM130-SQSTM1 0 | HepG2-TP53BP1-CLTA 0 | HepG2-TUBA1B-RELA 0 | WPMY1-ACTB-RAB5A 0 | WPMY1-CANX-COX4 0 | WPMY1-GM130-SQSTM1 0 | WPMY1-TP53BP1-CLTA 0 | WPMY1-TUBA1B-RELA 0

C[C@]12CC[C@@H]3c4ccc(OS(=O)(=O)O)cc4CC[C@H]3[C@@H]1CCC2=O [estrone sulfuric acid]
inactive: A549-ACTB-RAB5A 0 | A549-CANX-COX4 0 | A549-GM130-SQSTM1 0 | A549-TP53BP1-CLTA 0 | A549-TUBA1B-RELA 0 | HepG2-ACTB-RAB5A 0 | HepG2-CANX-COX4 0 | HepG2-GM130-SQSTM1 0 | HepG2-TP53BP1-CLTA 0 | HepG2-TUBA1B-RELA 0 | WPMY1-ACTB-RAB5A 0 | WPMY1-CANX-COX4 0 | WPMY1-GM130-SQSTM1 0 | WPMY1-TP53BP1-CLTA 0 | WPMY1-TUBA1B-RELA 0

CC(C)NCC(O)c1ccc(O)c(O)c1 (stereo not given) [Isoproterenol hydrochloride]
inactive: A549-ACTB-RAB5A 0 | A549-CANX-COX4 0 | A549-GM130-SQSTM1 0 | A549-TP53BP1-CLTA 0 | A549-TUBA1B-RELA 0 | HepG2-ACTB-RAB5A 0 | HepG2-CANX-COX4 0 | HepG2-GM130-SQSTM1 0 | HepG2-TP53BP1-CLTA 0 | HepG2-TUBA1B-RELA 0 | WPMY1-ACTB-RAB5A 0 | WPMY1-CANX-COX4 0 | WPMY1-GM130-SQSTM1 0 | WPMY1-TP53BP1-CLTA 0 | WPMY1-TUBA1B-RELA 0
